Source: PubChem BioAssay (EPA / NIEHS)
The source made the active and inactive calls. How the source made its calls: active means hit-call score of the fitted dose curve at least 0.9, where 1 is the maximum; inactive means score below 0.9.

Columns and labels:
[1] = read-out: Human Leukocyte Antigen - DR isotype (HLADR), HLA-DRA (gene 3122); assay: BSK_CASM3C_HLADR: BioMAP Diversity Plus: CASM3C Assay for Human Leukocyte Antigen - DR isotype (HLADR) Biomarker Activity (AID 2283043); settings: primary human coronary artery smooth muscle cells; actives raise or lower the signal;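 further: cell-surface HLA-DR protein level quantified by ELISA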
[2] = read-out: Macrophage colony-stimulating factor (MCSF), CSF1 (gene 1435); assay: BSK_CASM3C_MCSF: BioMAP Diversity Plus: CASM3C Assay for Macrophage colony-stimulating factor (MCSF) Biomarker Activity (AID 2283044); settings: primary human coronary artery smooth muscle cells; actives raise or lower the signal;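 further: M-CSF protein amount quantified by ELISA after 24 h exposure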
[3] = read-out: Low-density lipoprotein receptor (LDLR), LDLR (gene 3949); assay: BSK_CASM3C_LDLR: BioMAP Diversity Plus: CASM3C Assay for Low-density lipoprotein receptor (LDLR) Biomarker Activity (AID 2283045); settings: primary human coronary artery smooth muscle cells; actives raise or lower the signal;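 further: LDLR protein level on the cell surface quantified by ELISA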
[4] = read-out: Monocyte Chemoattractant Protein-1 (MCP1), CCL2 (gene 6347); assay: BSK_CASM3C_MCP1: BioMAP Diversity Plus: CASM3C Assay for Monocyte Chemoattractant Protein-1 (MCP1) Biomarker Activity (AID 2283046); settings: primary human coronary artery smooth muscle cells; actives raise or lower the signal;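 further: MCP-1 level quantified by ELISA 24 h after dosing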
[5] = BSK_CASM3C_Proliferation: Cell Proliferation Assessment in the BioMAP Diversity Plus: CASM3C Assay (AID 2283047); settings: primary human coronary artery smooth muscle cells;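 further: sulforhodamine B total protein stain as relative cell number at 560 nm; sub-confluent cells exposed 48 h before staining; fitted both ways against DMSO so gain or loss of cell number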
[6] = read-out: Monokine induced gamma interferon (MIG), CXCL9 (gene 4283); assay: BSK_CASM3C_MIG: BioMAP Diversity Plus: CASM3C Assay for Monokine induced gamma interferon (MIG) Biomarker Activity (AID 2283048); settings: primary human coronary artery smooth muscle cells; actives raise or lower the signal;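 further: MIG protein level measured by ELISA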
[7] = read-out: serum amyloid A (SAA), SAA1 (gene 6288); assay: BSK_CASM3C_SAA: BioMAP Diversity Plus: CASM3C Assay for serum amyloid A (SAA) Biomarker Activity (AID 2283049); settings: primary human coronary artery smooth muscle cells; actives raise or lower the signal;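 further: SAA protein level quantified by ELISA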
[8] = BSK_CASM3C_SRB: Viability Assessment in the BioMAP Diversity Plus: CASM3C Assay (AID 2283050); settings: primary human coronary artery smooth muscle cells;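 further: total protein by SRB staining as cytotoxicity measure in parallel cultures; cells exposed to compound for 24 h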
[9] = read-out: Thrombomodulin, THBD (gene 7056); assay: BSK_CASM3C_Thrombomodulin: BioMAP Diversity Plus: CASM3C Assay for Thrombomodulin Biomarker Activity (AID 2283051); settings: primary human coronary artery smooth muscle cells; actives raise or lower the signal;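 further: thrombomodulin protein level measured by ELISA 24 h after dosing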
[10] = read-out: Tissue Factor, F3 (gene 2152); assay: BSK_CASM3C_TissueFactor: BioMAP Diversity Plus: CASM3C Assay for Tissue Factor Biomarker Activity (AID 2283052); settings: primary human coronary artery smooth muscle cells; actives raise or lower the signal;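 further: cell surface tissue factor protein level read by ELISA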

Measured: AC50

O=C(O)Cc1cc(I)c(Oc2ccc(O)c(I)c2)c(I)c1
inactive: all assays above

Cc1cn([C@H]2C[C@H](N=[N+]=[N-])[C@@H](CO)O2)c(=O)[nH]c1=O
inactive: all assays above

CCCCOC(=O)c1ccc(O)cc1
inactive: all assays above

O=C(OCCCCCCOC(=O)c1ccccc1)c1ccccc1
active: [9] 15.9 µM
inactive: all other assays above

Cc1ccc(C(C)C)cc1
inactive: all assays above

O=C1O[C@H]([C@@H](O)CO)C(O)=C1O
inactive: all assays above

CN(C)c1ccc(C(=C2C=CC(=[N+](C)C)C=C2)c2ccc(N(C)C)cc2)cc1
inactive: [9]
active: [1] 7.11 µM | [2] 6.36 µM | [3] 5.4 µM | [4] 1.07 µM | [5] 2.06 µM | [6] 8.07 µM | [7] 0.822 µM | [8] 7.66 µM | [10] 1.49 µM

CC(C)(C)c1csc(-c2cc3cc(OCc4ccccc4CC(=O)O)ccc3o2)n1
active: [1] 29 µM | [2] 28.2 µM | [5] 34 µM | [8] 31 µM
inactive: all other assays above

CCCCCCCCN(C)CCCCCCCC
inactive: all assays above

CC(O)CC(C)(C)O (stereo not given)
inactive: all assays above

O=c1ccc2ccccc2o1
active: [7] 0.148 µM
inactive: all other assays above

CCCCCCCCOC(=O)c1cc(O)c(O)c(O)c1
active: [1] 31.9 µM | [2] 20 µM | [3] 29.2 µM | [4] 27.8 µM | [5] 16.1 µM | [6] 31 µM | [7] 20 µM | [8] 31.3 µM | [9] 0.282 µM
inactive: [10]

Cc1ccc2oc(CN(Cc3ccccc3)C(=O)Nc3c(F)cc(F)cc3F)c(-c3ccc(Cl)cc3)c2c1
inactive: all assays above

O=C=NCCCCCCN=C=O
inactive: all assays above

CCN(CC)C(=O)c1cc(S(=O)(=O)Cc2ccccc2)c(N2CCC(c3ccccc3)CC2)cc1N(CC)CCN(C)C
active: [1] 5.38 µM | [3] 0.138 µM | [5] 7.05 µM | [8] 27.1 µM | [10] 29.8 µM
inactive: all other assays above

CN(C[C@@H](CC[N+]12CCC(C3CCCCC3)(CC1)CC2)c1ccc(Cl)c(Cl)c1)C(=O)c1cc(C(F)(F)F)cc(C(F)(F)F)c1
active: [1] 12.7 µM | [2] 14.9 µM | [3] 14.3 µM | [4] 15.6 µM | [5] 9.26 µM | [6] 31.1 µM | [7] 18 µM | [8] 14.7 µM | [10] 20 µM
inactive: [9]

CN1C(=O)N(c2ccccc2Br)Cc2cnc(Nc3ccc4c(c3)OCC(CO)O4)nc21 (stereo not given)
inactive: [9]
active: [1] 11.5 µM | [2] 5.62 µM | [3] 37.8 µM | [4] 9.73 µM | [5] 1.27 µM | [6] 32.3 µM | [7] 5.98 µM | [8] 20 µM | [10] 0.952 µM

CCCCCCCCCCCCO
inactive: [3] | [8] | [9]
active: [1] 31.5 µM | [2] 31.2 µM | [4] 34.7 µM | [5] 32.6 µM | [6] 31.3 µM | [7] 29.4 µM | [10] 32.3 µM

Cc1cccc2ccccc12
inactive: all assays above

Oc1ccc2ccccc2c1
inactive: all assays above

CCCCOC(=O)CC(CC(=O)OCCCC)(OC(C)=O)C(=O)OCCCC
active: [7] 20 µM
inactive: all other assays above

O=C(O)c1ccccc1C(=O)OCc1ccccc1
inactive: all assays above

CCN(Cc1cccnc1)C(=O)c1cccc(Cl)c1[C@]1(C)C(=O)N(Cc2ccc(OC)cc2OC)c2ccc(Cl)cc21
active: [1] 29.8 µM | [3] 1.39 µM | [5] 12.6 µM
inactive: all other assays above

c1ccc(C[n+]2cccc3ccccc32)cc1
inactive: all assays above

CC[C@H](NC(=O)c1cc(F)ccc1NS(=O)(=O)c1cccc2cccnc12)c1ccccc1
active: [3] 7.05 µM | [9] 10.8 µM
inactive: all other assays above

COc1cccc([C@H](O)C2CCN(CCc3ccc(F)cc3)CC2)c1OC
inactive: all assays above

O=C(O)c1ccccc1-n1cc(C(=O)O)c(=O)c2cc(Nc3c(F)cc(F)cc3Cl)c(Cl)cc21
inactive: all assays above

CCOC(=O)O[C@H](C)OC(=O)c1ccc2c(c1)cc(C(=O)NC1CCN(C(C)C)CC1)n2Cc1cc(-c2ccc(Cl)s2)on1
active: [1] 5.85 µM | [2] 5.13 µM | [4] 7.49 µM | [5] 2.41 µM | [6] 9.34 µM | [7] 6.05 µM | [8] 6.15 µM | [9] 9.19 µM | [10] 7.43 µM
inactive: [3]

c1ccc2n[nH]nc2c1
inactive: all assays above

O=c1[nH]sc2ccccc12
active: [1] 5.36 µM | [2] 14.9 µM | [3] 12.7 µM | [4] 13.1 µM | [5] 1.89 µM | [6] 10.7 µM | [7] 20.4 µM | [8] 17.3 µM | [9] 4.73 µM | [10] 28 µM

CCCCCCCCCCCO
active: [5] 33.5 µM
inactive: all other assays above

CCO[Si](CCCNC(N)=O)(OCC)OCC
inactive: all assays above

CCCC(=O)OCCC(C)C
inactive: all assays above

OCCO
inactive: all assays above

CC/C(=C(/CC)c1ccc(O)cc1)c1ccc(O)cc1
inactive: [1] | [2] | [6] | [9]
active: [3] 8.57 µM | [4] 0.345 µM | [5] 20 µM | [7] 33.7 µM | [8] 29.9 µM | [10] 11 µM

CC1=CC(=O)/C(=C(/C)O)C(=O)O1
inactive: all assays above

CC1(C)NC(=O)N(c2ccc([N+](=O)[O-])c(C(F)(F)F)c2)C1=O
active: [2] 11.8 µM | [5] 11.8 µM
inactive: all other assays above

CCCCCCCCOc1ccc(C(=O)c2ccccc2)c(O)c1
inactive: all assays above
